In the library only some 3.2% were active in any assay of this set; here they are far more common.
ERb SRC1 inh = blocks coactivator binding to human estrogen receptor beta; inhibition, % at 25.6 µM; 86,000 compounds, 1.3% hits; AID 633; TR-FRET ER-beta LBD / SRC1-Cy5 peptide binding; receptor agonist-loaded with 1 µM estradiol; Q92731;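 active means compounds whose percent inhibition of the receptor-coactivator binding signal exceeds about 50% in the single-dose screen, limit read from the data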;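 further: 0% = receptor plus peptide wells without compound and 100% = peptide-only wells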
Target sequence (Q92731 whole entry, looked up, the tested form may be a part): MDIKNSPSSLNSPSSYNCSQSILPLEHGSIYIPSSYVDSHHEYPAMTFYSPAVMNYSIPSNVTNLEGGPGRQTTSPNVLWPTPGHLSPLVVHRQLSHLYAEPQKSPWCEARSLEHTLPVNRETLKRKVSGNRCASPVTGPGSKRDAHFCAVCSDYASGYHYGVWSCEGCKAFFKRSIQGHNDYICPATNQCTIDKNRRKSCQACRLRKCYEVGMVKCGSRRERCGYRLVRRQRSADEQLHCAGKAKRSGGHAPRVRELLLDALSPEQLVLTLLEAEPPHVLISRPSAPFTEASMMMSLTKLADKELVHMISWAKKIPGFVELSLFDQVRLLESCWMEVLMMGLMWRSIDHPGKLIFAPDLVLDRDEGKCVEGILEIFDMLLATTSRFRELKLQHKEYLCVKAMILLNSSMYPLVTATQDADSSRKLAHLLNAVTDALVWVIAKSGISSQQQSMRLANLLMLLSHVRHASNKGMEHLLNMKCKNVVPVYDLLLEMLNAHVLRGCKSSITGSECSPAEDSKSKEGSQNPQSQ
ERa coact inh = blocks coactivator binding to human estrogen receptor alpha; P03372; 86,000 compounds, 1.7% hits; inhibition, % at 25.6 µM; AID 629; TR-FRET ER-alpha LBD / SRC-1 peptide, estradiol-bound; in the data active means inhibition above about 50%;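 further: 0% = receptor plus peptide control and 100% = peptide only without receptor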
FAK blocker = inhibitors of human focal adhesion kinase; inhibition, %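 (tested at 7 µM)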; 97,000 compounds, 0.84% hits; biochemical FAK kinase activity assay; AID 727; in the data active means inhibition above about 19%;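 further: 0% = DMSO and 100% = reference compound high control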
ERa SRC1 pot = enhances coactivator binding to human estrogen receptor alpha; TR-FRET ERalpha-LBD/SRC-Cy5 coactivator binding, 2 h; 100 = basal binding, no effect; coactivator binding (% of control), % at 25.6 µM; 86,000 compounds, 1.3% hits; AID 639; in the data active means activity above about 200%;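 further: binding measured in presence of low estradiol as agonist stimulus; 0% = peptide alone without receptor and 100% = receptor with peptide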
* hit, by the source's call; . = not tested or not shown; [ ] = dose if it differs, or a comment.

SMILES	ERb SRC1 inh	ERa coact inh	FAK blocker	ERa SRC1 pot
Cc1ccc2oc(=O)c3cnn(CC(=O)N4CCN(c5ccccc5)CC4)c3c2c1	-2	-5	1	106
O=C(CSc1nnc(-c2ccccc2)o1)c1ccc2c(c1)OCCO2	2	-3	-7	129
Cc1cc(C)n(-c2nc3c(c(=O)n(Cc4ccc(Cl)c(Cl)c4)c(=O)n3C)n2C)n1	34	60*[fluorescence artefact?]	2	109
CCOC(=O)c1ccc(NC(=O)COc2cc(=O)n(CC)c3ccccc23)cc1	-19	-66	-6	890*[fluorescence artefact?]
Nc1nc(Nc2cccc3ccccc23)nc(C2CCCC2=O)n1 (configuration not stated)	36	37	.	261*[fluorescence artefact?]
Cc1cc(C)cc(OCC(O)CN2C(=O)NC(C)(C)C2=O)c1 (configuration not stated)	-3	-5	1	98
CCCc1nc(SCC(=O)Nc2ccc(N3CCOCC3)cc2)c2ccccc2n1	-1	-30	10	96
O=C(c1ccccc1)N1CCN(C2c3cccc4cccc(c34)C2NS(=O)(=O)c2ccccc2)CC1 (configuration not stated)	2	19	5	101
Cc1ccc(NC(=O)N2CCC(C(=O)NCC(C)C)CC2)cc1	-7	-5	-2	143
CCn1c2ccccc2c2nnc(SCc3ccccc3)nc21	22	56*[fluorescence artefact?]	.	90
COc1ccc(CCNC(=O)c2c(-c3ccccc3)noc2C)cc1OC	-1	5	.	124
CC(C)(C)c1ccccc1NC(=O)c1ccco1	25	1	1	113
COc1ccc(OC)c(NC(=O)CCN2CCN(Cc3ccccc3)CC2)c1	-11	2	4	102
CCn1c(SCC(=O)Nc2ccc3c(c2)c2ccccc2n3CC)nnc1-c1cnccn1	29	74*	.	105
Cc1oc(C(=O)Nc2ccc(O)cc2)cc1COc1ccccc1	52*[fluorescence artefact?]	7	-2	98
Cc1cc2nnc(SCCCCN3C(=O)c4ccccc4C3=O)n2c2ccccc12	.	.	-1	.
Cc1nn2c(N3CCN(C(=O)c4ccco4)CC3)cc(C(C)(C)C)nc2c1-c1ccc(Cl)cc1	.	.	-1	.
Cc1ccc(CNc2oc(COc3ccccc3Cl)nc2C#N)cc1	13	13	2	148
O=C(c1cc(-c2ccccc2O)on1)N1CCc2ccccc2C1	-1	0	-12	116
Cc1cccn2c(=O)c3cc(C(=O)NCc4ccco4)c(=N)n(C(C)C)c3nc12	13	3	0	89
Cc1ccc(OC(=O)Cn2c(C(F)(F)F)nc3ccccc32)cc1	.	.	-1	.
COc1cc(NC(=O)c2ccc(Br)o2)ccc1NC(=O)c1ccccc1Cl	-8	-22	0	106
O/N=C1/CCc2nonc2/C1=N/O	5	7	-1	117
NC(=S)n1[nH]c(-c2ccc([N+](=O)[O-])cc2)c(N=Nc2ccc(O)cc2)c1=O	38	92*	0	25
O=C(COC(=O)c1cccc(S(=O)(=O)N2CCc3ccccc3C2)c1)NCc1ccco1	53*	65*	.	71
SMILES	ERb SRC1 inh	ERa coact inh	FAK blocker	ERa SRC1 pot
CCOC(=O)c1cc(C)n(S(=O)(=O)c2ccc(C)cc2)c1C	.	.	-4	.
CCOC(=O)c1cc2sc(C)cc2n1CC(=O)NCc1ccc(F)cc1	34	5	-14	238*[fluorescence artefact?]
COc1cc(C2C3=C(CC(C)(C)CC3=O)N(C)C(=O)N2C)cc(OC)c1OC (configuration not stated)	-1	-16	-2	120
COc1ccc(OC)c(NC(=O)C2CCN(c3cc(-c4ccccc4)nc4ncnn34)CC2)c1	56*[fluorescence artefact?]	31	2	127
CC(C)C(=O)Nc1ccc(NC(=O)c2cccc(F)c2)cn1	-7	-5	-6	129
Cc1cc(N2CCN(C(=O)c3ccco3)CC2)n2nc(-c3cccc(Cl)c3)cc2n1	57*[fluorescence artefact?]	29	.	107
Cn1c(=O)cc(SCC(=O)Nc2cccnc2)c2ccccc21	-10	5	-5	264*[fluorescence artefact?]
COc1ccc(NC(=O)c2ccccc2NC(=O)COc2ccccc2)cc1	38	56*[fluorescence artefact?]	1	211*[fluorescence artefact?]
CCOC(=O)c1c(C)[nH]c(C)c1C(=O)CSc1nnc(-c2cc(OC)c(OC)c(OC)c2)o1	-3	-42	1	313*
CC1(C)Cc2c(C#N)c(SCC(=O)c3ccccc3)nc(N3CCOCC3)c2CO1	0	7	4	246*[fluorescence artefact?]
CC1CN(c2ccc(Oc3ccccc3)cc2)c2nc3c(c(=O)[nH]c(=O)n3C)n2C1 (configuration not stated)	17	-2	0	96
COC(=O)c1sc(NC(=O)c2cnccn2)c(C(=O)OC)c1C	-2	52*	-5	119
CCOC(=O)C1=C(C)OC(N)=C(C#N)C1C1CCCCC1 (configuration not stated)	13	9	.	74

From PubChem
